According to PubChem BioAssay AID1458 (National Center for Advancing Translational Sciences (NCATS), 2008):
The campaign covered roughly 210,000 compounds. About 5,900 (2.8%) were called active. Roughly 5% stayed inconclusive and do not appear here. The sample as a whole holds a higher share of actives than the screen did. Values without a mark were called inactive. The call rests on the fitted dose curve; in most records, active means well fitted activation curve with a large enough effect; inconclusive means small, poorly fitted or top-dose-only effect; inactive means no such curve, though single readings can be large or run the other way.

Assay: qHTS Assay for Enhancers of SMN2 Splice Variant Expression; further: nearly all actives have a fitted effect of over 55% in size; on activity change, positive = activation: % of control where 0% means no effect
Details: HEK293 SMN2-luciferase splicing reporter, luminescence, 30-36 h; series mostly up to 46.1 µM; activity change, positive = activation: at the top concentration
Method in brief: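 HEK293 cells carry an SMN2 […]–luciferase reporter in which exon 7 inclusion puts luciferase in frame. Cells were plated 10-12 h before compound addition, then incubated 30-36 h at 37C. ONE-Glo luminescence was read; sodium butyrate at 4.5 mM final served as control.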
Potency means the concentration at half of the fitted maximal effect.

| SMILES | activity change, positive = activation | Potency |
| --- | --- | --- |
| O=C(Nc1cccc(NC(=O)c2ccc(Br)cc2)c1)c1ccccc1 | 1.19% | – |
| CCOc1ccc(S(=O)(=O)c2cn(Cc3ccc(OC)cc3)c3ccc(F)cc3c2=O)cc1 | -6.28% | – |
| O=C(Nc1ccc(Br)cn1)c1ccc([N+](=O)[O-])cc1Cl | – | 7.08 µM (active) |
| COc1ccc(-c2cc(-c3ccccc3)nc3c2COc2ccc(Cl)cc2-3)cc1 | 2.81% | – |
| O=C(Cc1ccc(F)cc1)N/N=C/c1ccc2c(c1)OCO2 | – | 12.6 µM (active) |
| Cc1c(NC(=O)c2cc(=O)c3ccccc3o2)c(=O)n(-c2ccccc2)n1C | -4.74% | – |
| NC(=O)COC(=O)/C=C/c1ccc2ccccc2n1 | 4.91% | – |
| COc1cc(/C=C/C2=CC(C)(C)NC(=S)N2)cc(OC)c1OC | – | 11.2 µM (active) |
| O=C(O)c1ccc(COCC(F)(F)F)cc1 | -1.27% | – |
| COc1ccc(Nc2ncc(C(=O)Nc3cc(C)ccc3OC)c3ccccc23)cc1 | 3.77% | – |
| O=C(Nc1ccccc1)c1ccc2nsnc2c1 | 14% | – |
| CCOC(=O)c1ccc(NC(=O)Cn2c(=O)n(-c3ccc(C)cc3)c(=O)c3c2cnn3C)cc1 | -2.66% | – |
| CCOC(=O)CSc1nnc(-c2cccc(Br)c2)o1 | -5.07% | – |
| CCNc1nc(-c2cc3ccccc3o2)cs1 | – | 3.16 µM (active) |
| CCc1nonc1NC(=O)c1oc2ccc(Cl)cc2c1C | 13.4% | – |
| O=C(NCN1CCN(CCO)CC1)c1cnccn1 | -4.84% | – |
| O=C(CNC(=O)C(c1ccccc1)c1ccccc1)N/N=C\c1ccc2c(c1)OCO2 | 6.3% | – |
| COc1ccc(CCN2C(=O)N(c3cccc(OC)c3)C(=O)C2CC(=O)Nc2ccccc2)cc1 (stereo not drawn) | -6.97% | – |
| O=c1c(O)c(Br)ccc2c(Br)c(O)c(O)c(O)c12 | 7.57% | – |
| O=C(/C=C/c1ccc2c(c1)OCO2)NCc1ccc(F)cc1 | 1.74% | – |
| Cc1cccc(OCC(O)Cn2c(=N)n(CCN3CCOCC3)c3ccccc32)c1 (stereo not drawn) | -2.16% | – |
| COc1ccc(NC(=O)c2ccccc2[N+](=O)[O-])cc1OC | 16.3% | – |
| COc1ccc(CC(=O)c2ccc(O)cc2O)cc1OC | 19.7% | – |

| SMILES | activity change, positive = activation | Potency |
| --- | --- | --- |
| O=C(Nc1ccon1)c1sc2ccccc2c1Cl | – | 17.8 µM (active) |
| CCc1ccc(CNC(=O)c2cc3cc4ccc(OC)cc4nc3o2)cc1 | -28.9% | – |
| O=c1oc2ccccc2cc1-c1csc(Nc2ccc(O)cc2)n1 | – | 11.2 µM (active) |
| COc1cccc(C(=O)Nc2ccc3oc(-c4ccc5ccccc5c4)nc3c2)c1 | 6.04% | – |
| COCc1nnc(NC(=O)c2ccc3c(c2)OCO3)s1 | – | 14.1 µM (active) |
| CC1CCN(S(=O)(=O)c2ccc3c(c2)N(CC(=O)NCc2ccccc2Cl)C(=O)CO3)CC1 | 27% | – |
| CC(=O)c1c(C)n(S(=O)(=O)c2ccc(Cl)cc2)c2ccc(NS(=O)(=O)c3ccc(Cl)cc3)cc12 | -11.3% | – |
| Cc1ccc(NC(=O)Nc2ccc3oc(C)nc3c2)cc1 | – | 11.2 µM (active) |
| O=C(Nc1cccc([N+](=O)[O-])c1)c1ccc2c(c1)OCO2 | 29.6% | – |
| COc1ccccc1OCCNC(=O)c1cc([N+](=O)[O-])cc([N+](=O)[O-])c1 | 5.17% | – |
| C/C(=N/NC(=O)CCc1ccccc1)c1ccco1 | -2.85% | – |
| Cc1cc(O)cc(O)c1C(=O)Cc1cnn(-c2ccccc2)c1 | -16.1% | – |
| COC(=O)c1c(NC(=O)c2ccc(Cl)c(Cl)c2)sc2c1CCCC2 | -7.09% | – |
| CC(C)CC(=O)N/C(N)=N/c1nc2ccccc2s1 | – | 11.2 µM (active) |
| Cc1ccc2nc(-c3ccccc3)cc(C(=O)O)c2c1 | -16.5% | – |
| O=C(Oc1cccc(NC2=NS(=O)(=O)c3ccccc32)c1)c1ccncc1 | -1.12% | – |
| CCNC(=O)CC1C(=O)N(c2ccc(F)cc2)C(=O)N1Cc1ccc(C)cc1 (stereo not drawn) | -20.3% | – |
| COc1cccc(OCCOc2cccc(/C=N/n3cnnc3)c2)c1 | – | 8.91 µM (active) |
| CCC(=O)Nc1sc(C(=O)Nc2ccccc2)c(C)c1C(=O)OC | – | 3.55 µM (active) |
| CCn1c(=O)cc(OCC(=O)Nc2cc(Cl)c(OC)cc2OC)c2ccccc21 | 7.37% | – |
| COc1ccc(C(=O)NC(=S)Nc2ccc(Cl)cn2)cc1OC | -0.559% | – |
| C/C(Nc1ccc2oc(=O)ccc2c1)=C1/C(=O)CC2[C@@H]1C2(C)C (stereo partly drawn) | -1.26% | – |
| CC(=NCC1CCCO1)c1c(O)[nH]c(=O)[nH]c1=O (stereo not drawn) | -2.32% | – |

| SMILES | activity change, positive = activation | Potency |
| --- | --- | --- |
| CSc1ncc(Cl)c(C(=O)Nc2ccc(S(=O)(=O)N3CCCC(C)C3)cc2)n1 (stereo not drawn) | -9.9% | – |
| O=C(COc1ccccc1)N1CCc2ccccc2C1 | 3.79% | – |
| O=C(Nc1ccc2c(c1)OCCO2)c1ccc(Cl)c(S(=O)(=O)N2CCCCC2)c1 | -62.2% | – |
| O=C(CSc1oc(-c2ccccc2)nc1S(=O)(=O)c1ccc(Br)cc1)NC1CCCCC1 | -5.27% | – |
| COc1ccc(-c2csc(NC(=O)CCCc3cccs3)n2)cc1 | -8.51% | – |
| Cc1ccc(S(=O)(=O)c2nc(-c3ccco3)oc2SCC(=O)Nc2ccc(F)cc2)cc1 | -0.512% | – |
| CC(C)C12CN3CC(C(C)C)(CN(C1)C3c1ccc(OCc3ccccc3)cc1)C2=O (stereo not drawn) | 1.12% | – |
| Oc1ccccc1-c1nc(/C=C/c2ccc(F)cc2)no1 | 3.13% | – |
| COc1ccc(-c2csc(-c3cccs3)n2)cc1OC | – | 14.1 µM (active) |
| Cc1ccc(OCC(=O)Nc2ccc(S(=O)(=O)Nc3ccccn3)cc2)cc1 | 0.0786% | – |
| COc1cc(SC)ccc1C(=O)Nc1nc(C)cs1 | -80.7% | – |
| COc1cccc(C(=O)Nc2ccc(NC(=O)c3ccco3)cn2)c1 | -2.24% | – |
| COc1ccccc1CNC(=O)c1cc(=O)c2ccccc2o1 | -23.9% | – |
| Cc1c(N=Nc2ccc(N(C)C)cc2)c(=O)n(-c2ccccc2)n1C | – | 10 µM (active) |
| CCOC(=O)c1cn(Cc2cccc(C)c2)nn1 | 0.18% | – |
| O=C(Cn1c(=O)n(-c2ccc(F)cc2)c(=O)c2sccc21)Nc1cccc(C(F)(F)F)c1 | -1.67% | – |
| CCOc1ccc(-c2nnc(-c3ccco3)o2)cc1 | – | 1.12 µM (active) |
| Cc1ccc(Cl)cc1N1CCN(C(=O)CN2C(=O)COc3ccc(S(=O)(=O)N4CCOCC4)cc32)CC1 | 1.39% | – |
| CCn1cc(C(=O)NCc2ccccc2)c(=O)c2cc(S(=O)(=O)N3CCCCC3)ccc21 | 0.829% | – |
| O=C(Cc1ccccc1)NC(=S)Nc1ccc(N2CCCCC2)cc1 | 1.23% | – |
| COc1ccc(Cl)cc1NC(=O)CSc1nc(-c2cccs2)cc(C(F)(F)F)n1 | -0.0208% | – |
| CCS(=O)(=O)C1=NSC2=NC(=O)/C(=C\c3cc(C)n(-c4cccc(OC)c4)c3C)C(=N)N21 | 5.92% | – |
